Assay outcomes: PubChem, The Scripps Research Institute Molecular Screening Center
Rows were chosen to be rich in hits. Some 3.5% of all compounds tested hit in one or more screens of this group.
FBW7 act: FBW7 E3 ligase activators, primary screen, biochemical, AlphaScreen, human; AlphaScreen FBW7–phospho-cyclin E peptide binding, activator screen; normalized activity (activation), % at 26.1 µM; hit rate 0.13% among 650,000; in the data active = normalized activity above about 1.9%;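 also: purified mutant Fbw7 with reduced substrate affinity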
Target sequence (Q969H0 whole entry, looked up): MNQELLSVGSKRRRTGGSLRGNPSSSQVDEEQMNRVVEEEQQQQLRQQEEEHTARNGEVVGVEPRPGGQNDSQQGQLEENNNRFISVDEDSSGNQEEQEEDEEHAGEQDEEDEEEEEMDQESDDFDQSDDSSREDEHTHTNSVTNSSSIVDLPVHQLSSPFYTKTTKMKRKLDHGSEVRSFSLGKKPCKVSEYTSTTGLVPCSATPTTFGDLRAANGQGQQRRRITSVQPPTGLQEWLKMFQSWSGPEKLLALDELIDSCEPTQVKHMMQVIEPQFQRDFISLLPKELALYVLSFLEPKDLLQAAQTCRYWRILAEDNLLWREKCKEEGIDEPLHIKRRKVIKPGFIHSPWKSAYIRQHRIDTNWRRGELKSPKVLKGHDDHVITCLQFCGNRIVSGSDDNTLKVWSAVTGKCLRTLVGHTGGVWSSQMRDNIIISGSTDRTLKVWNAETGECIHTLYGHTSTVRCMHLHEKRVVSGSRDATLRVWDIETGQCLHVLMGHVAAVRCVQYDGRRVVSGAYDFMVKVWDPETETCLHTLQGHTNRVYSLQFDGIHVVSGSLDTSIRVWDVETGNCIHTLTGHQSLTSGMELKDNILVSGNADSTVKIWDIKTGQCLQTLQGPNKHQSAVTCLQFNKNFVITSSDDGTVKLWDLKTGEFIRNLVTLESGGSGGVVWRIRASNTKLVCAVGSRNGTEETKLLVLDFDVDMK
MITF inh: MITF inhibitors, primary screen, biochemical, AlphaScreen, human. AlphaScreen MITF homodimerization, bead proximity signal. inhibition, % at 2.6 µM. hit rate 0.91% among 650,000; in the data active = inhibition above about 50%
TEAD-YAP inh: TEAD-YAP interaction inhibition, primary screen, TEAD-YAP interaction inhibitor project, luminescence, HEK-TIYL cells. TEAD-Gal4/YAP UAS-luciferase luminescence. inhibition, % at 9.12 µM. hit rate 1.4% among 640,000; in the data active = inhibition above about 32%
GPR151 ag: activators of human GPR151, primary screen, cell-based, PathHunter beta-arrestin, luminescence | G-protein coupled receptor 151 (Homo sapiens), Q8TDV0 | PathHunter beta-arrestin GPR151 cells | activation, % at 11.2 µM | hit rate 1% among 650,000 | AID 1508602, 2020; in the data active = activation above about 4.9%
GPR151 conf act: GPR151 activators, triplicate retest, confirmation, cell-based, PathHunter beta-arrestin, luminescence; GPR151 PathHunter beta-arrestin cells, 90 min; % of EA-reagent control over plate median; 6,700 tested, under 10 active; AID 1508609, 2020; activation, % at 11.2 µM; shares compounds with GPR151 ag;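 active = mean percent activation across replicates above the confirmation screen cutoff of 4.91%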
GPR119 counter: GPR119 activators in beta-arrestin cells, counter-screen for GPR151 activator project, cell-based, PathHunter beta-arrestin, luminescence, triplicate; shares compounds with GPR151 ag; 90 min; 0 = compound-well median, 100 = enzyme-acceptor control; activation, % at 11.2 µM; hit rate 0.3% among 6,700; AID 1508611, 2020;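 active = mean percent activation in the counterscreen above 29.09%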;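 also: counterscreen on off-target GPR119 to flag nonselective hits from the GPR151 activator screen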
Large screens that a line does not name were inactive (follow-up assays come after a bar, where shown); ! = repeats disagree.

COc1ccc2[nH]c3c(=O)n(CCCC(=O)Nc4ccccc4)c(=S)[nH]c3c2c1	GPR151 ag 7.7 | GPR151 conf act inactive | GPR119 counter inactive
O=S(=O)(c1ccc(Br)cc1Br)N1CCOCC1	GPR151 ag 5.1 | GPR151 conf act inactive | GPR119 counter inactive
CCNc1nc(NCCN2CCOCC2)c2ncn(-c3ccsc3)c2n1	TEAD-YAP inh 33, GPR151 ag 6.5 | GPR151 conf act inactive | GPR119 counter inactive
CC1CCCN(c2nc3c(c(=O)[nH]2)CCN(Cc2cccc4nccnc24)C3)C1 (stereo unspecified)	none
CCCOc1ccc(CCN=C(N)N)cc1	none
O=C(NCc1ccc(F)cc1)c1cnc(N2CCN(c3ccccn3)CC2)c2ccccc12	none
O=C(NC(=O)N1CCCCC1)c1ccc(Cl)cc1	none
O=[N+]([O-])c1ccc(N2CCCCC2)cc1N1CCc2ccccc2C1	none
O=C(O)CN(CCN(CC(=O)O)CC(=O)O)CC(=O)O	none
CS(=O)(=O)N1CCC(C(=O)NCC2(CO)CC2)CC1	none
COCOc1ccc(-c2nc(-c3ccccc3)cnc2N)cc1	none
CC1(C)c2ssc(=S)c2-c2ccccc2N1C(=O)CSc1nc2ccccc2o1	none
COc1cc2cc(C#N)c(SCC(=O)NC3CCCC3)nc2cc1OC	none
COc1cc(Nc2ccc(-n3cc(CC(=O)NCCN(C(C)C)C(C)C)c4ccccc43)nn2)cc(OC)c1OC	none
Cc1nn(C)c(N/N=C/c2ccc(N(C)C)cc2)c1[N+](=O)[O-]	none
Cc1ccc(-n2ncc3c(SCC(=O)Nc4ccc(C(N)=O)cc4)ncnc32)c(C)c1	GPR151 ag 5.3 | GPR151 conf act inactive | GPR119 counter inactive
COCCNC(=O)[C@@H]1C[C@H](NCc2ccccc2Cl)CN1C1Cc2ccccc2C1	GPR151 ag 6.4 | GPR151 conf act inactive | GPR119 counter inactive
CCOc1cccc2cc(-c3csc(Nc4ccccc4C(F)(F)F)n3)c(=O)oc12	GPR151 ag 8.1 | GPR151 conf act inactive | GPR119 counter inactive
CCOCCCNC(=O)CN1CCN(Cc2ccc(F)cc2Cl)C1=O	none
COc1ccc(OC(C)C(=O)Nc2cc(C)ccc2C)cc1 (stereo unspecified)	GPR151 ag 5.0 | GPR151 conf act inactive | GPR119 counter inactive
COc1ccc(NC(=O)COc2cccc(C)c2)c([N+](=O)[O-])c1	GPR151 ag 6.9 | GPR151 conf act inactive | GPR119 counter inactive
CCOC(=O)c1c(C)nc2c(c1C)/C(=N/O)CC(C)(C)C2	GPR151 ag 5.0 | GPR151 conf act inactive | GPR119 counter inactive
COC(=O)[C@@H]1CCCN1Cc1ccc2c(c1)CN(Cc1c[nH]c3ccccc13)CCO2	GPR151 ag 6.9 | GPR151 conf act inactive | GPR119 counter inactive
CC(NS(=O)(=O)c1ccc(S(=O)(=O)NCc2ccccc2)cc1)c1cccs1 (stereo unspecified)	none
COc1cc(C2C(C#N)=C(N)OC3=C2C(=O)CC(C)(C)C3)ccc1OC(C)=O (stereo unspecified)	GPR151 ag 5.3 | GPR151 conf act inactive | GPR119 counter inactive
COCCCN1C(=O)/C(=C/c2ccc(C)cc2)SC1=S	none
CC(NS(=O)(=O)c1ccc(Cl)cc1)C(N)=O (stereo unspecified)	none
O=C(Cc1ccccc1)Nc1cnn(-c2cccc(C(=O)Nc3cccc(CN4CCOCC4)c3)c2)c1	GPR151 ag 5.2 | GPR151 conf act inactive | GPR119 counter inactive
O=C1CC2c3ccccc3C1C1C(=O)N(c3ccccc3)C(=O)C21 (stereo unspecified)	GPR151 ag 8.7 | GPR151 conf act inactive | GPR119 counter inactive
CC(C)c1ccc(-c2c(C#N)c(N)nc3sc(C(=O)Nc4ccc(Cl)cc4)c(N)c23)cc1	none
O=C(Nc1ccccc1)c1ccccc1Nc1ccnc(Nc2ccc(N3CCOCC3)cc2)c1	none
COc1ccc(CCn2c(=O)c(C#N)cc3c(=O)n4cccc(C)c4nc32)cc1OC	GPR151 ag 7.4 | GPR151 conf act inactive | GPR119 counter inactive
COc1ccc([N+](=O)[O-])cc1/C=N/N(CCO)C1=NS(=O)(=O)c2ccccc21	none
Cc1cc(O)ccc1C1CCCCC1	none
CCOC(=O)Cn1c(=N)n(Cc2ccc(C)cc2)c2ccccc21	none
CC(=O)N1CCC(N(C(=O)Nc2c(F)cccc2F)C(C)C)CC1	GPR151 ag 9.1 | GPR151 conf act inactive | GPR119 counter inactive
CC1(C2CCN(C(=O)C3CCC3)CC2)NC(=O)N(C2Cc3ccccc3C2)C1=O (stereo unspecified)	none
COc1ccc(S(=O)(=O)N2CC(C(=O)O)Oc3ccccc32)cc1 (stereo unspecified)	none
O=C(O)CNc1ncnc2ccc(Br)cc12	none
Cc1ccc(/C=N/NC(=O)COc2cccc(Cl)c2)c(O)c1	none
Nc1cccc(-c2nc3cc(N)ccc3o2)c1	none
CC1(C)CC(N(Cc2cccs2)C(=O)c2ccco2)CCO1 (stereo unspecified)	GPR151 ag 9.3 | GPR151 conf act inactive | GPR119 counter inactive
Cc1cc(C)n2c(SCC(=O)Nc3ccc(C(C)(C)C)cc3)nnc2n1	none
CCN1C(=O)C2ON(c3ccc(Cl)cc3)C(c3ccccc3)C2C1=O (stereo unspecified)	none
COc1ccc(-c2noc(NCc3cccc(Cl)c3)n2)cc1OC	GPR151 ag 4.9 | GPR151 conf act inactive | GPR119 counter inactive
CCN1CCC(N(Cc2ccc(F)cc2)C(=O)Nc2cc(F)ccc2F)CC1	GPR151 ag 5.1 | GPR151 conf act inactive | GPR119 counter inactive
CCC(=O)N1CCN(c2ccc(NC(=O)c3ccco3)cc2Cl)CC1	none
COc1ccc(N2C(=O)CSC2c2cccc(F)c2)c(OC)c1 (stereo unspecified)	none
CCOC(=O)c1c(NC(=O)c2cc3cc(Cl)ccc3oc2=O)sc(C(C)=O)c1C	GPR151 ag 8.1 | GPR151 conf act inactive | GPR119 counter inactive
OC(COc1cccc2ccccc12)CN1CCNCC1 (stereo unspecified)	GPR151 ag 12 | GPR151 conf act inactive | GPR119 counter inactive
O=C(NC1CC1)c1ccc(-c2nc3ncnc(NCc4nc5ccccc5[nH]4)c3[nH]2)cc1	GPR151 ag 6.3 | GPR151 conf act inactive | GPR119 counter inactive
CC(=O)c1ccc(NC(=O)c2ccc(-c3cccc(Cl)c3C)o2)cc1	none
O=C(O)CCCc1c[nH]c2ccccc12	GPR151 ag 5.0! | GPR151 conf act inactive | GPR119 counter inactive
COC(=O)N1CCN(Cc2ccc3c(c2)OCO3)CC1	none
COc1cc(Nc2cc(C)nc(Nc3cccnc3)n2)cc(OC)c1OC	none
